Potency and outcome data for 6 compounds are collected here from PubChem BioAssay (NCATS).

The structures appear in SMILES notation. “And” between values parts separate entries of the source, which are not always exact repeats. Identical values can stand only once. Records with an inconclusive call do not appear. The source made the active and inactive calls. The call rests on the fitted dose curve; in most records, active means well fitted curve in the direction sought with a large enough effect; inconclusive means small, poorly fitted or top-dose-only effect, or another doubt; inactive means no such curve, though single readings can be large; an effect the other way counts as inactive or inconclusive.

Assay [1] can be described thus: SW1088 Cancer Cell Toxicity qHTS against the NCATS CANVASS Library (AID 1347350). Further: nearly all actives have a fitted effect of over 75% in size. Further: potency means the concentration at half of the fitted maximal effect. In short, it runs like this: (§1)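 Per well, 1000 cells; exposure 72 h with compound at 11 final concentrations; readout CellTiter-Glo luminescence.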
The nature of assay [2]: UWB1.289-WTBRCA1 Cancer Cell Toxicity qHTS against the NCATS CANVASS Library (AID 1347354). The essentials:
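Toxicity was measured as CellTiter-Glo luminescence after 72 h exposure to an 11-point compound series. Compound was added to 1000 cells/well 4 h after seeding.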
A general note: Quantitative high-throughput screening tests each substance at several concentrations.

A short description of assay [3]: HEK293 12hr Apoptosis Induction qHTS against the NCATS CANVASS Library (AID 1347361). The essentials:
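Luminescent caspase-3/7 signal, proportional to enzyme activity, was recorded from HEK293 cultures in DMEM + 10% FBS treated for 12 hours with titrated natural products (11 points). Doxorubicin (0.1nM - 4uM) served as control.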

For assay [4], the system named is NAD(P)H diaphorase (Clostridium kluyveri). Briefly: Diaphorse counterscreen qHTS: Assay Interference Panel against the NCATS CANVASS Library (AID 1347362). The essentials: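 Counterscreen for coupling-enzyme interference: resorufin fluorescence from resazurin/NADH turnover, read after 5 min at room temperature. Compounds were tested over an 11-point series after 15 min dark preincubation with diaphorase in PBS-Tween.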
For orientation: A counterscreen serves to expose hits that act by an unwanted route or on another target.

Assay [5] is described as follows: KB-8-5-11 Cancer Cell Toxicity qHTS against the NCATS CANVASS Library (AID 1347364). Further: nearly all actives have a fitted effect of over 75% in size. Further: potency means the concentration at half of the fitted maximal effect. In short, it runs like this: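 Viability read as CellTiter-Glo luminescence after 72 h at 37 °C, 5% CO2. 11-point compound series on 500 KB-8-5-11 cells/well in DMEM/10% FBS. Follow-up plating included 1 uM tariquidar in the medium.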
The nature of assay [6]: G06 Cancer Cell Toxicity qHTS against the NCATS CANVASS Library (AID 1347368). Further: nearly all actives have a fitted effect of over 60% in size. Further: potency means the concentration at half of the fitted maximal effect. In short, it runs like this: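 Viability measured by CellTiterGlo ATP luminescence after 72 hr at 37C, 5% CO2. Canine G06 glioma cells plated at 500/well. Compounds tested as 11-point qHTS titrations.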
The nature of assay [7]: qHTS for ATAD5 Antagonist screened against the NCATS CANVASS Library (AID 1347370). Further: nearly all actives have a fitted effect of over 65% in size. Further: potency means the concentration at half of the fitted maximal effect. In short, it runs like this:
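Compounds (11-point) co-dosed with 10 µM 5-FUrd for 16 h at 37 °C onto HEK293T-ATAD5 luciferase reporter cells. Viability measured by CellTiter-Fluor fluorescence, then ATAD5 reporter signal by luminescence.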

Assay [8] is described as follows: qHTS for Inflammasome Signaling Inhibitors: IL-1-beta AlphaLISA screen against the NCATS CANVASS Library (AID 1347379).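 Further: human THP-1 cells primed with LPS then triggered with ATP.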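 On Potency: secreted IL-1B measured as AlphaLISA emission at 615 nm; potency means the concentration at half of the fitted maximal effect.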 The essentials: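 Secreted IL-1B from human THP-1 cells quantified by AlphaLISA 16 hr after compound addition (final up to 57.5 uM). A 1 hr compound pretreatment preceded inflammasome activation with 250 ng/mL LPS plus 1.25 mM ATP (final).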
Assay [9] can be described thus: qHTS for Activators of p53 Stress Response Pathway screened against the NCATS CANVASS Library (AID 1347388). The essentials:
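Beta-lactamase reporter driven by p53 response elements in HCT-116 cells, read as the 460 nm/530 nm emission ratio after CCF4 loading, following 16 h of exposure to an 11-point series. Cell viability was measured in the same wells by CellTiter-Glo luminescence.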

A short description of assay [10]: qHTS assay for small molecule disruptors of mitochondrial membrane potential screened against the NCATS CANVASS Library (AID 1347389). Further: nearly all actives have a fitted effect of over 60% in size. Further: potency means the concentration at half of the fitted maximal effect. The essentials:
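Mitochondrial membrane potential in HepG2: 1 h compound treatment (11-point concentration series), 30 min m-MPI dye at 37C, then dual fluorescence of J-aggregates (ex 540/em 590) and monomers (ex 490/em 535); lower red/green ratio indicates depolarization.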

Assay [11] is described as follows: Secretion counterscreen for inhibitors of the SERCaMP assay screened against the NCATS CANVASS Library (AID 1347390).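 Further: light from luciferase secreted into medium read as a measure of general secretion.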 Further: potency means the concentration at half of the fitted maximal effect. In short, it runs like this: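 Natural products are titrated in an 11-point series up to 77 uM onto SH-SY5Y-GLuc STOP cells for 20 h. Secreted reporter activity is measured as coelenterazine-driven luminescence, with Brefeldin A on each plate.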

The nature of assay [12]: qHTS for activators of Nrf2/ARE signaling pathway screened against the NCATS CANVASS Library (AID 1347391). Further: nearly all actives have a fitted effect of over 60% in size. Further: potency means the concentration at half of the fitted maximal effect. In short, it runs like this: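 Eleven-point qHTS, 16 h treatment of HepG2 cells carrying an ARE-driven beta-lactamase reporter; CCF4 ratio read (405 nm excitation, 460 and 530 nm emission), with CellTiter-Glo ATP luminescence for viability.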
Assay [13] can be described thus: qHTS for activators of dead-cell proteases activity screened against the NCATS CANVASS Library (AID 1347392).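 Further: luminescence from protease leaking out of membrane-damaged cells cleaving impermeant substrate; rising signal means more cytotoxicity.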 The essentials: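 Luminescent dead-cell protease readout (AAF-aminoluciferin, 15 min, room temperature) after 5 h compound treatment of HepG2 cells (2000/well, pre-attached 18 h). Eleven concentrations.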
Assay [14] is described as follows: qHTS for inhibitors of ER calcium dysfunction: SERCaMP assay screened against the NCATS CANVASS Library (AID 1347393). Further: nearly all actives have a fitted effect of over 40% in size. Further: potency means the concentration at half of the fitted maximal effect. The essentials:
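Thapsigargin-induced ER calcium depletion drives GLuc-SERCaMP secretion from SH-SY5Y cells; compounds given 16 h beforehand were scored by lowered coelenterazine luminescence after 4 h challenge.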

Assay [15] can be described thus: qHTS for inhibitors of Wild type Zika virus screened against the NCATS CANVASS Library (AID 1347396).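 Further: ATP luminescence of surviving cells so rescue from viral cell killing; series mostly up to about 46 µM.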 In short, it runs like this: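 Protection against wild-type Zika cytopathic effect is measured in African green monkey Vero 766 cells exposed to an 11-point compound series. Surviving cells are quantified by CellTiter Glo luminescence after 72 h.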
Assay [16] in a line: Redox Reaction Profiling qHTS: Assay Interference Panel against the NCATS CANVASS Library (AID 1347401). Further: potency means the concentration at half of the fitted maximal effect. In short, it runs like this: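 Redox-cycling liability assessed as DTT-driven conversion of resazurin (5 uM, with 200 uM DTT, HEPES pH 7.3) to fluorescent resorufin. Fluorescence at 525/598 nm measured initially and after 15 min dark incubation.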
Assay [17] in a line: OV-KATE Cancer Cell Toxicity qHTS against the NCATS CANVASS Library (AID 1347345). The essentials: as §1
A short description of assay [18]: HPAF-II 12hr Apoptosis Induction qHTS against the NCATS CANVASS Library (AID 1347358). In short, it runs like this:
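Caspase-3/7 activation by DEVD-substrate luminescence (Caspase-Glo 3/7, 15 min, room temperature) after a 12-hour compound exposure in 11 concentrations, of HPAF-II pancreatic cells seeded at 500/well in DMEM with 10% FBS.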

Assay [19] can be described thus: KB-3-1 Cancer Cell Toxicity qHTS against the NCATS CANVASS Library (AID 1347366). Further: nearly all actives have a fitted effect of over 75% in size. Further: potency means the concentration at half of the fitted maximal effect. In short, it runs like this:
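Cytotoxicity toward KB-3-1 cells (500/well, DMEM + 10% FBS) was scored by CellTiter-Glo luminescence following 72 hr exposure at 37C, with bortezomib titrated as control.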

Assay [20] can be described thus: J3T Cancer Cell Toxicity qHTS against the NCATS CANVASS Library (AID 1347371). In short, it runs like this: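 Cytotoxicity read as CellTiterGlo ATP luminescence after 72 h incubation (37C, 5% CO2) of J3T canine glioma cells (500/well) with an 11-point compound series.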

`C/C(=C\[C@H](C)C(=O)/C=C/CC1CC(=O)NC(=O)C1)[C@@H]1OC(=O)CCCC/C=C/[C@H](O)[C@@H](O)[C@@H]1C`: the Potency entry in assay [1], in [2], in assay [4], in [5], in assay [9] and in assay [10] was “inactive” throughout. The Potency result in assay [11] and in [13] was “inactive” in each case. Besides, the result in [3] and in [15] was inactive. The Potency is 5.9 µM (active) in assay [6]; 23.4 µM (active) in assay [7]; 21.7 µM (active) in [8]; 4.67 µM (active) in [12]; 19.3 µM (active) in assay [14]; 24.1 µM (active) in [16].
Regarding `C=C[C@]1(C)CC[C@@H]([C@H](C)C(=O)/C=C/C(C)(C)O)O1`, the Potency result in assay [17], in assay [1], in assay [2], in assay [18], in assay [4] and in assay [5] was “inactive” in each case. Besides, the Potency entry in assay [19], in assay [8], in assay [10], in assay [11] and in assay [13] was “inactive” in each case. Besides, the compound was called inactive in [3] and in assay [15]. The Potency in assay [12] is 16.6 µM (active).
As to `CN1CCc2cc3c(c4c2C1(C)C(=O)c1cc(O)ccc1-4)OCO3` (stereo not given), the Potency result in [1], in assay [2], in [18], in assay [4], in assay [20] and in assay [8] was “inactive” throughout. The Potency result in [9], in assay [10], in assay [12] and in [13] was “inactive” throughout. Besides, the outcome in [3] and in assay [15] was inactive. For the same compound, the Potency is 23.5 µM (active) in assay [5], 1.18 µM (active) in assay [6], 13.2 µM (active) in [7] and 19.3 µM (active) in [14].
For the compound `O[C@H]1C=C2[C@H]3CN(Cc4cc5c(cc43)OCO5)[C@H]2C[C@@H]1O`, the Potency result in assay [1], in [2], in assay [18], in [4], in assay [8] and in assay [9] was “inactive” throughout. Further, the Potency entry in assay [10], in assay [12], in [13], in assay [14] and in assay [16] was “inactive” in each case. For the same compound, the call in assay [3] and in [15] was inactive. Also, the Potency is 10.5 µM (active) in assay [5], 13.2 µM (active) in assay [19], 6.62 µM (active) in assay [6] and 38.4 µM (active) in assay [11].
For the compound `COc1cc(C2C3=C(Cc4cc5c(cc42)OCO5)C(=O)OC3)cc(OC)c1OC` (stereo not given), the Potency entry in [17], in [1], in assay [4], in assay [7], in [8] and in assay [10] was “inactive” in each case. The Potency entry in assay [11], in assay [13] and in assay [14] was “inactive” each time. The compound was classed as inactive in assay [3] and in assay [15]. Further, the figures for the Potency in [5], in [19] and in assay [6] were 0.105 µM (active), 0.105 µM (active) and 0.0935 µM (active), respectively.
Turning to `CC[C@@H](c1cc(OC)c(OC)cc1OC)[C@H](C)[C@@H](/C(C)=C/c1cc(OC)c(OC)cc1OC)c1cc(OC)c(OC)cc1OC`, the Potency entry in assay [17], in assay [2], in [18], in assay [5], in [19] and in assay [6] was “inactive” each time. Moreover, the Potency result in [20], in assay [8], in assay [9], in [11], in assay [13] and in [16] was “inactive” throughout. Moreover, the Potency is 11.9 µM (active) in assay [1]; 13.2 µM (active) in assay [7]; 23.4 µM (active) and 20.9 µM (active) in assay [10]; 2.43 µM (active) and 19.3 µM (active) in assay [14]. In addition, the compound was called inactive in [3] and in assay [15].
